26 compounds from PubChem BioAssay (NCATS) can be followed below.

Results filed as inconclusive are left out. Active and inactive are the calls of the source. Unless noted, calls come from the whole dose curve; as a rule, active = well fitted curve in the direction sought with a large enough effect; inconclusive = small, poorly fitted or top-dose-only effect, or another doubt; inactive = no such curve, though single readings can be large; an effect the other way counts as inactive or inconclusive.

Assay [1] is described as follows: MultiTox-Fluor Cytotoxicity Assay - LYMP1-001 - Dead Cells (AID 946). Note: potency is the fitted concentration of half-maximal effect. The gist of the method:
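Seed 2500 LYMP1-001 cells/well, incubate 5 hr at 37 C; add compound, 16 hr at 37 C; add MultiTox-Fluor reagent, 60 min RT; read dead-cell fluorescence Ex/Em=485/520. Normalize to DMSO and 15 uM tetraoctylammonium bromide.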

Assay [2] can be described thus: MultiTox-Fluor Cytotoxicity Assay - LYMP1-001 - Live Cells (AID 947). Note: potency is the fitted concentration of half-maximal effect.
Assay [3] is described as follows: Cell Viability - LYMP1-002 - Assay at 16 hr (AID 948). Note: potency is the fitted concentration of half-maximal effect. The gist of the method:
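ATP luminescence (CellTiter-Glo) was measured after 16 hr compound exposure at 37 C of 2500 lymphoblastoid LYMP1-002 cells per well. Concentration-response curves were fitted with the Hill equation to give AC50.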

The nature of assay [4]: MultiTox-Fluor Cytotoxicity Assay - LYMP1-002 - Live Cells (AID 955). Note: potency is the fitted concentration of half-maximal effect. The gist of the method:
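Human lymphoblastoid LYMP1-002 cells, 2500/well in complete medium, rested 5 hr at 37 C, then exposed to compounds for 16 hr at 37 C. Live-cell protease cleavage of GF-AFC read by fluorescence (Ex/Em 405/510) after 60 min at room temperature; AC50 from Hill fits.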

Assay [5] can be described thus: MultiTox-Fluor Cytotoxicity Assay - LYMP1-002 - Dead Cells (AID 960). Note: nearly all actives have a fitted effect of over 60% in size. Note: potency is the fitted concentration of half-maximal effect. Summed up: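 Human lymphoblastoid cells (LYMP1-002), 2500/well in complete medium, were exposed to compounds for 16 hr at 37 C. Dead-cell protease activity was read as bis-AAF-R110 fluorescence (Ex/Em 485/520), normalized to DMSO and 15 uM tetraoctylammonium bromide; AC50 from Hill fits.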
Assay [6] can be described thus: MultiTox-Fluor Cytotoxicity Assay - LYMP1-003 - Dead Cells (AID 961). Note: nearly all actives have a fitted effect of over 70% in size. Note: potency is the fitted concentration of half-maximal effect. Summed up: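 LYMP1-003 lymphoblastoid, 2500 cells/well, 5 hr settle then 16 hr cpd at 37 C; MultiTox-Fluor reagent 60 min RT; Ex/Em 485/520 dead-cell signal; norm. DMSO = 0%, 15 uM tetraoctylammonium bromide = 100%; Hill AC50.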
For assay [7], the target named is Pyruvate kinase (Leishmania mexicana) (UniProt Q27686). Kind of assay: qHTS Validation Assay for Inhibitors of Leishmania Mexicana Pyruvate Kinase (AID 945). Note: potency is the fitted concentration of half-maximal effect. The gist of the method:
(§1)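 The enzyme is a highly purified E451W mutant of LmPYK used at 0.2 nM. It converts 0.5 mM PEP and 0.1 mM ADP over 1 h at room temperature; product ATP is quantified by luciferase luminescence relative to DMSO controls.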

In assay [8] the target is Pyruvate kinase PKM (Homo sapiens) (UniProt P14618). The assay can be described thus: qHTS Assay for Activators of Human Muscle Pyruvate Kinase (AID 954; active = well fitted curve in the direction sought with a large enough effect, not every such curve was filed as active). Summed up:
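Reaction: 0.1 nM purified PKM2 with 0.5 mM phosphoenolpyruvate and 0.1 mM ADP, room temperature, 1 h. Readout: luciferase-based ATP luminescence after stop reagent. Activators judged against a 0.3 nM enzyme column.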

Assay [9] addresses Pyruvate kinase (Leishmania mexicana) (UniProt Q27686). The assay can be described thus: qHTS Validation Assay for Activators of Leishmania Mexicana Pyruvate Kinase (AID 959). Summed up: as §1
The target of assay [10] is Pyruvate kinase PKM (Homo sapiens) (UniProt P14618). The assay can be described thus: qHTS Assay for Inhibitors of Human Muscle Pyruvate Kinase (AID 958). The gist of the method:
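ATP production by PKM2 detected via luciferase luminescence after 1 h room-temperature reaction (0.1 nM enzyme, PEP at Km 0.5 mM, ADP 0.1 mM, pH 7.2 imidazole buffer). Inhibition scaled to no-enzyme control; activation referenced to 0.3 nM enzyme wells.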
For orientation: In qHTS, concentration-response curves come from the screen itself.

Pyruvate kinase PKM (Homo sapiens), sequence (P14618 whole entry, looked up): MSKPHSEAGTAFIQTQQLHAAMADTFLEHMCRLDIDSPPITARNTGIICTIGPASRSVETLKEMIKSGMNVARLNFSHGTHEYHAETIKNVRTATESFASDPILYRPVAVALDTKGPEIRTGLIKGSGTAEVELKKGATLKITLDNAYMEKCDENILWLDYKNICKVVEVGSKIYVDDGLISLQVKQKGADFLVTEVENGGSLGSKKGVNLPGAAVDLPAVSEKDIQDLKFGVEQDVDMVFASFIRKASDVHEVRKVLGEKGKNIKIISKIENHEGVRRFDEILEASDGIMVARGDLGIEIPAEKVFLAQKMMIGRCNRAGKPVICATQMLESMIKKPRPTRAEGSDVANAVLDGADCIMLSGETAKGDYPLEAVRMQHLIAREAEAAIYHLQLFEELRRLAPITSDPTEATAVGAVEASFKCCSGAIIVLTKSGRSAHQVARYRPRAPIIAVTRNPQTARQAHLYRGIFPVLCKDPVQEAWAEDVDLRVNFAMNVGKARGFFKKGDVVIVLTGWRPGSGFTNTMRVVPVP
Pyruvate kinase (Leishmania mexicana), sequence (Q27686 2-499 E452W): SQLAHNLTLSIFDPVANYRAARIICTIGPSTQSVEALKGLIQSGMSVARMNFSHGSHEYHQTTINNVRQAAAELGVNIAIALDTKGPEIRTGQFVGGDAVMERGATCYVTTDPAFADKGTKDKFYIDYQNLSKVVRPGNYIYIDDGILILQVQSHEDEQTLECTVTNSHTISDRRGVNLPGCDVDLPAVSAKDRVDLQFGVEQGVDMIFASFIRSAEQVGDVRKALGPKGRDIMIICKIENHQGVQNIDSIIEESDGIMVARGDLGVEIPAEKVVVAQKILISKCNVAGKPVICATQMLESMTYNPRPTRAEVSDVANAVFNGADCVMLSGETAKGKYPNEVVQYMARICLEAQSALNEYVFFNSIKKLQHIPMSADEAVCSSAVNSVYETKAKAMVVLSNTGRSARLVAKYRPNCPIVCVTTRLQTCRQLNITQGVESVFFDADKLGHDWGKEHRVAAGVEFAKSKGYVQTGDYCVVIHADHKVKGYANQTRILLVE

On to `c1ccc2sc(SSc3nc4ccccc4s3)nc2c1`, for which the Potency entry in assay [1], in assay [2], in assay [3], in assay [4], in [5] and in [6] was “inactive” in each case.

As for `C#C[C@]1(O)CC[C@H]2[C@@H]3CCc4cc(O)ccc4[C@H]3CC[C@@]21C`, the Potency result in assay [2], in assay [3] and in [4] was “inactive” throughout.

As for `S=c1[nH]c2ccccc2s1`, the Potency result in [1], in assay [2], in assay [3], in assay [4], in assay [5] and in [6] was “inactive” each time.

Consider `O=C(O)c1cc(O)c(O)c(O)c1`, for which the Potency entry in [1], in [3], in assay [4] and in assay [6] was “inactive” in each case.

As for `CCCCCCCCCCCCCCCCCC(=O)O`, the Potency entry in assay [1], in assay [2], in assay [3], in assay [4], in assay [5] and in assay [6] was “inactive” each time.

In the case of `O=C(Nc1cccc(C(=O)Nc2ccc(S(=O)(=O)O)c3cc(S(=O)(=O)O)cc(S(=O)(=O)O)c23)c1)Nc1cccc(C(=O)Nc2ccc(S(=O)(=O)O)c3cc(S(=O)(=O)O)cc(S(=O)(=O)O)c23)c1`, the Potency result in [7] was “inactive”. For the same compound, the compound was classed as inactive in assay [8]. In addition, in [9], the Potency is 0.398 µM (active).

In the case of `Cc1ccc(O)c(N=Nc2ccccc2)n1`, the Potency in assay [7] and in [10] was 6.31 µM (active) throughout. Moreover, the compound was classed as inactive in [8]. In addition, the Potency entry in [9] was “inactive”.

Consider `N=C1N=C(N)c2cc3ccccc3cc21`, for which the Potency is 39.8 µM (active) in assay [1], 39.8 µM (active) in assay [3], 25.1 µM (active) in assay [4] and 39.8 µM (active) in assay [6].

Take `COc1cc(CNC(=O)CCCC/C=C/C(C)C)ccc1O`: the Potency result in [1], in assay [2], in assay [3], in assay [4] and in assay [6] was “inactive” in each case.

Regarding `Cc1cc(NC(=O)Nc2ccc3c(ccn3C)c2)sn1`, the compound was called inactive in assay [8]. Also, in assay [9], the Potency entry is “inactive”.

On to `Nc1nc2ccc([N+](=O)[O-])cc2s1`, for which the Potency entry in assay [1], in assay [2], in [3], in [4], in [5] and in [6] was “inactive” throughout.

As for `NCCO`, the Potency result in assay [1], in assay [2], in [3], in [4], in [5] and in [6] was “inactive” each time.

As for `CN(C)CCC(c1ccc(Cl)cc1)c1ccccn1` (stereo not drawn), the Potency entry in assay [1], in assay [3], in assay [4], in assay [5] and in assay [6] was “inactive” each time.

For the compound `NC(N)=NC(=O)c1nc(Cl)c(N2CCCCCC2)nc1N`, in assay [8], the compound was called inactive. In addition, the Potency entry in [9] was “inactive”.

As for `O=C(Nc1ccccc1)c1cc([N+](=O)[O-])ccc1Cl`, the compound was called inactive in assay [8]. For the same compound, in assay [9], the Potency result is “inactive”.

`O=C1CN(/N=C/c2ccc([N+](=O)[O-])o2)C(=O)N1`: the Potency result in assay [1], in assay [3], in assay [4], in [5] and in assay [6] was “inactive” each time.

Take `COc1ccc(/C=C/C(=O)Nc2ccccc2C(=O)O)cc1OC`: the figures for the Potency in assay [7] and in assay [10] were 12.6 µM (active) and 20 µM (active), respectively. In addition, the compound was called inactive in assay [8]. Also, the Potency result in assay [9] is “inactive”.

`O=C(O)/C=C\C(=O)O`: the Potency entry in [1], in assay [2], in assay [3], in [4], in [5] and in assay [6] was “inactive” throughout.

Regarding `CN(C)c1ccc(C(=C2C=CC(=[N+](C)C)C=C2)c2ccccc2)cc1`, the Potency is 0.501 µM (active) in assay [1]; 1 µM (active) in assay [2]; 1.58 µM (active) in assay [3]; 1.58 µM (active) in assay [4]; 1.58 µM (active) in assay [5]; 2 µM (active) in assay [6].

Turning to `COc1cc(/C=C/C(=O)CC(=O)/C=C/c2ccc(O)c(OC)c2)ccc1O`, the Potency in [1], in assay [3] and in [6] was 50.1 µM (active) each time. Moreover, the Potency result in assay [2] was “inactive”.

Turning to `O=c1cc(-c2ccccc2)oc2ccccc12`, the Potency entry in [1], in assay [2], in [3], in [4], in [5] and in assay [6] was “inactive” each time.

For the compound `Nc1ccc([N+](=O)[O-])cc1O`, the Potency entry in [1], in assay [2], in assay [3], in assay [4], in [5] and in assay [6] was “inactive” each time.

On to `CN1CCC[C@H]1c1cccnc1`, for which the Potency result in [1], in assay [2], in assay [3], in assay [4], in [5] and in [6] was “inactive” throughout.

Regarding `CN=c1nc(-c2ccccc2)n(-c2ccccc2)s1`, the Potency was 5.01 µM (active) in assay [7] and 25.1 µM (active) in assay [10]. Besides, the compound was called inactive in [8]. In addition, the Potency entry in assay [9] was “inactive”.

In the case of `CC1(C)S[C@@H]2[C@H](NC(=O)[C@H](N)c3ccccc3)C(=O)N2[C@H]1C(=O)O`, the Potency entry in assay [1], in assay [2], in [3], in assay [4], in [5] and in [6] was “inactive” in each case.

For `Nc1ccc(O)c(C(=O)O)c1`, the Potency entry in assay [1], in assay [2], in assay [3], in assay [4], in assay [5] and in assay [6] was “inactive” throughout.
